Results filed as inconclusive are left out. Calls of active or inactive are those of the source. Unless noted, calls come from the whole dose curve; as a rule, active = well fitted curve in the direction sought with a large enough effect; inconclusive = small, poorly fitted or top-dose-only effect, or another doubt; inactive = no such curve, though single readings can be large; an effect the other way counts as inactive or inconclusive.
Columns and labels:
[1] = target: Lysosomal acid glucosylceramidase (Homo sapiens) (UniProt P04062); assay: Glucocerebrosidase-p2 (AID 348; in the data active = potency below about 10 µM; note: potency is the fitted concentration of half-maximal effect); conditions: purified GBA, blue fluorogenic substrate, 40 min
Lysosomal acid glucosylceramidase (Homo sapiens), sequence (P04062 whole entry, looked up): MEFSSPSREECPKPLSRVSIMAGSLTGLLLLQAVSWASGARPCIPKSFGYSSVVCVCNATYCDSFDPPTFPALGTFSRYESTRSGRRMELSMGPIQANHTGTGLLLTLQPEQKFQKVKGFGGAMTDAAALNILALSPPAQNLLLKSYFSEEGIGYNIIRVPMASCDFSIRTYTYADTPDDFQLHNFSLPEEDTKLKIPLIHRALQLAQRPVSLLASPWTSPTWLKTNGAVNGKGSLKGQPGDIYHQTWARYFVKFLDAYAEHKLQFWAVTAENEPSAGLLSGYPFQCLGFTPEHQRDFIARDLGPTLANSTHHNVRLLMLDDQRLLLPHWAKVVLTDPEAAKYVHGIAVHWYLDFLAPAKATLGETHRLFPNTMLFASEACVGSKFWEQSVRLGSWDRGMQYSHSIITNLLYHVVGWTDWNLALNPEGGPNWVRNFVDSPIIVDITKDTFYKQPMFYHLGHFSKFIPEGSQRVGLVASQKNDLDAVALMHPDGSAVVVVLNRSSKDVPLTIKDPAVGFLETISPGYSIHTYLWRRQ
In short: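 Normal human glucocerebrosidase (0.2 nM) with blue fluorogenic substrate (80 uM final) in citrate/phosphate pH 5.9 with 10mM sodium taurocholate, 0.01% tween-20; 40 min RT, NaOH/glycine stop; fluorescence Ex 365/Em 440; AC50 from a titration from 0.6 nM upwards.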

[2] = AP1 Signaling Pathway (AID 357; active = well fitted curve in either direction with a large enough effect, not every such curve was filed as active;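 note: ME-180 reporter cells stimulated with EGF at its EC50 level; % is set by controls: 0 for no effect and ±100 for the full control effect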); conditions: ME-180 AP-1-bla reporter, EGF-induced, beta-lactamase ratio, 5 h; at 7.69 µM (top of the series) unless noted
In short: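 Titration-series screen for positive or negative modulators of EC50 EGF-induced signaling in ME-180 cells carrying an AP-1-driven beta-lactamase reporter. After 5 hours at 37 degrees Celsius, CCF4 460nm/530nm emission ratio gave %Activity; AC50 values derived.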

[3] = NFAT Signaling Pathway (AID 444; active = well fitted curve in either direction with a large enough effect, not every such curve was filed as active;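 note: carbachol stimulus at about its EC50 of 1 µM final; % is set by controls: 0 for no effect and ±100 for the full control effect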); conditions: Jurkat NFAT-bla M1, carbachol, beta-lactamase ratio, 5 h; at 7.69 µM (top of the series) unless noted
In short: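 Read-out: CCF4 FRET ratio (460 nm/530 nm) after 1 h RT dye loading, used for %activity and AC50 from titration series. Cells: Jurkat NFAT-β-lactamase/M1 line, treated with compound plus 1 uM carbachol for 5 h, 37 °C.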

[4] = Stat Signaling Pathway (AID 446; active = well fitted curve in either direction with a large enough effect, not every such curve was filed as active;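 note: ME-180 cervical cancer cells given 40 pM IL-6 alongside compound; SIE-controlled beta-lactamase reporter measured as 460/530 nm FRET emission ratio; % is set by controls: 0 for no effect and ±100 for the full control effect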); conditions: ME-180 SIE beta-lactamase reporter, IL-6 stimulated, 5 h; at 7.69 µM (top of the series) unless noted
In short: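 Normalization used AC90 stimulation (300 pM IL-6) and AC90 inhibition (125 nM pan-JAK inhibitor at 40 pM IL-6). The underlying signal is SIE-driven beta-lactamase in ME-180 cells after 5 h IL-6 exposure with compound.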

[5] = target: Glucocorticoid receptor (Homo sapiens) (UniProt P04150); assay: GR-GFP Redistribution (AID 450;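 active = compounds whose dose series gives a full or clear partial fitted curve of increased nuclear translocation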; note: potency is the fitted concentration of half-maximal effect); conditions: U2OS GR-GFP nuclear translocation, laser cytometry, 2 h
Glucocorticoid receptor (Homo sapiens), sequence (P04150 whole entry, looked up, the tested form may be a part): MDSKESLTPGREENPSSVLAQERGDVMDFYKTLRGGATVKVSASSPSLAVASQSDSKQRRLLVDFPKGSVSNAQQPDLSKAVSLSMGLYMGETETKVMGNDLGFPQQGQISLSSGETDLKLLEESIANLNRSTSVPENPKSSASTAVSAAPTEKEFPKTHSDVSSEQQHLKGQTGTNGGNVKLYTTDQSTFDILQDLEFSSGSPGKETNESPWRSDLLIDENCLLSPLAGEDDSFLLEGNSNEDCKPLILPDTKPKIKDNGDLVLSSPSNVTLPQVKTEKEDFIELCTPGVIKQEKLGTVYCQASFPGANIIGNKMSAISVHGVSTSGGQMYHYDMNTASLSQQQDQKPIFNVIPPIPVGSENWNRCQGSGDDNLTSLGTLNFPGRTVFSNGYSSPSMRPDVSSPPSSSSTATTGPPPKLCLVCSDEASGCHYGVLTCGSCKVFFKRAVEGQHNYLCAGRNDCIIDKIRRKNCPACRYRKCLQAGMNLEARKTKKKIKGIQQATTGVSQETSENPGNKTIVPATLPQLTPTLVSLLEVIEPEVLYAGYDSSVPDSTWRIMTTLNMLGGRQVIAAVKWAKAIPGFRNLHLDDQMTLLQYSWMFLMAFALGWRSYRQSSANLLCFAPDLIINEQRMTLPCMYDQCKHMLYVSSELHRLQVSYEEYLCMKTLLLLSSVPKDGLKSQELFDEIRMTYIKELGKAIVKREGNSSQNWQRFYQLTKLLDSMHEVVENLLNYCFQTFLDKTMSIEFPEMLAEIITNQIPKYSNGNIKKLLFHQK

[6] = target: Mitogen-activated protein kinase 10 (Mus musculus) (UniProt Q61831); assay: JNK3 AlphaScreen Assay (AID 530; active = well fitted curve in either direction with a large enough effect, not every such curve was filed as active;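 note: kinase came from lysate of stimulated human HepG2 cells; signal reports phosphorylation of biotinylated GST-cJun 1-79 at Ser73 with 10 µM ATP; % is set by controls: 0 for no effect and ±100 for the full control effect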); conditions: JNK3 lysate, c-Jun phosphorylation; series mostly up to 57.1 µM
In short: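 qHTS titrations with 15 min compound pre-incubation before adding ATP (10 uM final). Read-out: AlphaScreen of Ser73-phosphorylated biotin-GST-cJun using HepG2 lysate JNK3 activated by IL-1β and TNFα.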

[7] = target: 3',5'-cyclic-AMP phosphodiesterase 4B (Homo sapiens) (UniProt Q07343); assay: qHTS Assay for Inhibitors of PDE-IV (AID 607; active = well fitted activation curve with a large enough effect in the main read-out, with a control signal flat, not every such curve was filed as active; note: % of control where 0% means no effect); conditions: HEK293 ACTOne CNG channel cells, membrane potential fluorescence; series mostly up to 22.9 µM
3',5'-cyclic-AMP phosphodiesterase 4B (Homo sapiens), sequence (Q07343 whole entry, looked up): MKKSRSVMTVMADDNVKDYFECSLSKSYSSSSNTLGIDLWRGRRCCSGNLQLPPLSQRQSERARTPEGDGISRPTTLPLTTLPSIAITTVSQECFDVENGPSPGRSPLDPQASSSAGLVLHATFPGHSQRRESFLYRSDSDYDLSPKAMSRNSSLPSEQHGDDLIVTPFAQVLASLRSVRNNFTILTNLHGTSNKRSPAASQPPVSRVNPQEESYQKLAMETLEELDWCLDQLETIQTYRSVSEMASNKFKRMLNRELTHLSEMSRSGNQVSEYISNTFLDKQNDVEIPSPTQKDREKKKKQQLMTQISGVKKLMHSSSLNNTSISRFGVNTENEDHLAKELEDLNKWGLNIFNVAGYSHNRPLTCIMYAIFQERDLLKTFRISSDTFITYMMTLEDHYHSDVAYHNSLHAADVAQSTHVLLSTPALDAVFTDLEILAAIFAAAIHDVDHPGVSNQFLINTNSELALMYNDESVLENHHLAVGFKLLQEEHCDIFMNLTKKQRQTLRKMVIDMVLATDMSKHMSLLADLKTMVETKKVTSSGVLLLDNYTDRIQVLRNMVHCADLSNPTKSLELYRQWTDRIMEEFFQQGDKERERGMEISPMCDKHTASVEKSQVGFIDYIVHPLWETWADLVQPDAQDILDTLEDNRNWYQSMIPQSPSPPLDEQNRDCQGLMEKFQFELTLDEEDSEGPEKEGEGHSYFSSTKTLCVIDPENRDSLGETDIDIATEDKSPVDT
In short: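 HEK293 ACTOne cells with CNG channel (1000/well), endogenous PDE4; membrane potential dye, compounds up to 22.9 uM final. Fluorescence Ex 535/Em 590; RO 20-1724 (100 uM final) as reference.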

[8] = target: Cytochrome P450 3A4 (Homo sapiens) (UniProt P08684); assay: qHTS Assay for Activators of Cytochrome P450 3A4 (AID 885); conditions: recombinant CYP3A4, Luciferin-PPXE luminescence, 60 min; series mostly up to 57.1 µM; note: nearly all actives have a fitted effect of over 65% in size
Cytochrome P450 3A4 (Homo sapiens), sequence (P08684 whole entry, looked up): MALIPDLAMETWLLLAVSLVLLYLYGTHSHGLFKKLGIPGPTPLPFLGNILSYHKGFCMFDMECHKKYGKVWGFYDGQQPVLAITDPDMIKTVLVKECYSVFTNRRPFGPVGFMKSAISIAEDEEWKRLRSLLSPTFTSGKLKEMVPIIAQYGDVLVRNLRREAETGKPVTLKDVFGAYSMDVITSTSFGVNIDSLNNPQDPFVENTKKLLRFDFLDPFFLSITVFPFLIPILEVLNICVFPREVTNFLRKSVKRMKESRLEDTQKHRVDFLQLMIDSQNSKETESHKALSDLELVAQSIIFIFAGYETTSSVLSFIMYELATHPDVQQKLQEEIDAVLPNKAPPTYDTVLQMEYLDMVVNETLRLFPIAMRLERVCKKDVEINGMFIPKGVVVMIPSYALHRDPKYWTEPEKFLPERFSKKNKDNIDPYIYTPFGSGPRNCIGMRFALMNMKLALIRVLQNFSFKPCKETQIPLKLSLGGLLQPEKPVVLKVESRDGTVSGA
In short: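 Human CYP3A4 dealkylates Luciferin-PPXE to luciferin, which luciferase detection converts to light. Substrate was at its KM (25uM), buffer 200mM KPO4, reaction 60 min at RT.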

[9] = qHTS Assay for Lipid Storage Modulators (AID 1519; calls by dose curve); conditions: Drosophila S3 cells, BODIPY lipid droplet/cell ratio, laser cytometry, cells loaded with oleic acid; for activity change, negative = inhibition: at 57.5 µM (top of the series)
In short: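 Cells seeded at 5,000 per well were treated with compounds over a concentration series and loaded with oleic acid (400 uM, as added). Lipid droplet fluorescence (488 nm excitation, 500-530 nm channel) was read by laser-scanning cytometry and normalized to 20 uM Triacsin C.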

[10] = target: Dual specificity protein kinase CLK4 (Homo sapiens) (UniProt Q9HAZ1); assay: qHTS Assay for Inhibitors of CDC-like Kinase 4 (Kinase-Glo Assay) (AID 1770); conditions: recombinant Clk4, Kinase-Glo ATP depletion luminescence; series mostly up to 66.7 µM; note: nearly all actives have a fitted effect of over 65% in size; note: potency is the fitted concentration of half-maximal effect
Dual specificity protein kinase CLK4 (Homo sapiens), sequence (Q9HAZ1 whole entry, looked up): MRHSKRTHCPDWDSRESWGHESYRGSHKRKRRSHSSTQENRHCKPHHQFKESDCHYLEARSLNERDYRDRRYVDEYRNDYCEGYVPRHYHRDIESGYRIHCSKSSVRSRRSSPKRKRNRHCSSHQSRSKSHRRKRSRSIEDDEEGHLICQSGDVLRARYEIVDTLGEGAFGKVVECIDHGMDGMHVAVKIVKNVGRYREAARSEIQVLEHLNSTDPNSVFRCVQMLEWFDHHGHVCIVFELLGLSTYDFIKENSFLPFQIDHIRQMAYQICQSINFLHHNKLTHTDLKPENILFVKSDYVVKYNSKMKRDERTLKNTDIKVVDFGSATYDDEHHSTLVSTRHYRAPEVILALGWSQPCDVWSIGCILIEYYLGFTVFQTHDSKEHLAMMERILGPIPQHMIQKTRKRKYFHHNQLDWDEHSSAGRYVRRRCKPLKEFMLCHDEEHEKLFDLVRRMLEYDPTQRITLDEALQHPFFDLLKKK
In short: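 Clk4 25 nM, RS peptide 100 uM, ATP 1 uM, pH 7.5 Tris, 10 mM MgCl2, 2.5 mM DTT; 4.5 h RT; ATP depletion read by Kinase-Glo luminescence.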

[11] = target: Dual specificity protein kinase CLK4 (Homo sapiens) (UniProt Q9HAZ1); assay: qHTS Assay for Inhibitors of CDC-like Kinase 4 (ADP-Glo Assay) (AID 1771); conditions: recombinant CLK4, ADP-Glo luminescence; series mostly up to 80 µM; note: nearly all actives have a fitted effect of over 70% in size; note: potency is the fitted concentration of half-maximal effect
In short: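 Compounds are pin-transferred onto substrate mix (100 uM RS peptide, 1 uM ATP), then 25 nM Clk4 is added. After 1 hr at room temperature, ADP-Glo reagent runs 45 min, detection reagent 30 min, then luminescence is read.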

[12] = target: Dual specificity protein kinase CLK4 (Homo sapiens) (UniProt Q9HAZ1); assay: qHTS Assay for Inhibitors of CDC-like Kinase 4 (ADP-FP Assay) (AID 1795); conditions: Transcreener ADP fluorescence polarization; series mostly up to 50 µM; note: nearly all actives have a fitted effect of over 60% in size; note: potency is the fitted concentration of half-maximal effect
In short: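 Kinase activity was followed as ADP output, converted from fluorescence polarization with a calibration curve. Reactions ran one hour at low ATP (1 uM) with RS peptide substrate.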

[13] = target: Ubiquitin carboxyl-terminal hydrolase 1 (Homo sapiens) (UniProt O94782); assay: Inhibitors of USP1/UAF1: Pilot qHTS (AID 504865); conditions: purified USP1/UAF1, Ub-rhodamine cleavage fluorescence; series mostly up to 54.9 µM;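 note: rhodamine fluorescence freed from ubiquitin-rhodamine substrate followed over time; top concentration of the series differs between compounds; % is set by controls: 0 for no effect and ±100 for the full control effect; nearly all actives have a fitted effect of over 35% in size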
Ubiquitin carboxyl-terminal hydrolase 1 (Homo sapiens), sequence (O94782 whole entry, looked up): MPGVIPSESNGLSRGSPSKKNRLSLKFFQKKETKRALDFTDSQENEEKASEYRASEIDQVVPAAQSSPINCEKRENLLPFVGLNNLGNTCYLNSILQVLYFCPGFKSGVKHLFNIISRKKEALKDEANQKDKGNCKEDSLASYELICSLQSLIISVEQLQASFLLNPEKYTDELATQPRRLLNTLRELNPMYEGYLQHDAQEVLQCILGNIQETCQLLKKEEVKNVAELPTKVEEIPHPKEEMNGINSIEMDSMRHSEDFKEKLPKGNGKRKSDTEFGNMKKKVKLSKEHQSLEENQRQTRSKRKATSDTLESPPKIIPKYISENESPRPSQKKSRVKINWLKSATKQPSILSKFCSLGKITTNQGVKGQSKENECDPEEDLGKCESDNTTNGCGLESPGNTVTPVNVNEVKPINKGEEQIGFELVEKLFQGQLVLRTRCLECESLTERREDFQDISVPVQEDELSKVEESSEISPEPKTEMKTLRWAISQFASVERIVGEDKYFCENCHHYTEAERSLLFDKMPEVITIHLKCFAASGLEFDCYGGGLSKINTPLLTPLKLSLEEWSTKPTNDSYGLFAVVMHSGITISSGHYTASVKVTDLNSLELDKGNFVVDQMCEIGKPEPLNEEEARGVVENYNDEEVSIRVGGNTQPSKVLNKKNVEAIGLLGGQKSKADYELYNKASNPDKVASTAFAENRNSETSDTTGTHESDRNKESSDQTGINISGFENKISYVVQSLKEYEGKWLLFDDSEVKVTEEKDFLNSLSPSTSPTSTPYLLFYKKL
In short: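 Enzyme-free wells gave the negative control, while test wells held 1nM USP1/UAF1 preincubated with compound for 15 min at room temperature. Ub-Rho at 150nM final started the reaction, and fluorescence at 480/540 nm was recorded kinetically.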

[14] = Primary qHTS for small molecule stabilizers of the endoplasmic reticulum resident proteome: Secreted ER Calcium Modulated Protein (SERCaMP) assay (AID 1508630); conditions: SH-SY5Y GLuc-SERCaMP (Gaussia luciferase released on ER calcium loss) secretion, thapsigargin, luminescence; series mostly up to 38.4 µM; note: % is set by controls: 0 for no effect and ±100 for the full control effect
In short: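 The SH-SY5Y reporter protocol was run at 3 concentrations up to 38.3 uM (primary) or 11 concentrations (follow-up): 16 h compound, 100 nM thapsigargin for 4 h, then extracellular luciferase luminescence.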

[15] = target: Cytochrome P450 1A2 (Homo sapiens) (UniProt P05177); assay: p450-cyp1a2 (AID 410; calls by dose curve; note: potency is the fitted concentration of half-maximal effect); conditions: recombinant CYP1A2, luciferin-ME demethylation, luminescence; series mostly up to 57 µM
Cytochrome P450 1A2 (Homo sapiens), sequence (P05177 whole entry, looked up): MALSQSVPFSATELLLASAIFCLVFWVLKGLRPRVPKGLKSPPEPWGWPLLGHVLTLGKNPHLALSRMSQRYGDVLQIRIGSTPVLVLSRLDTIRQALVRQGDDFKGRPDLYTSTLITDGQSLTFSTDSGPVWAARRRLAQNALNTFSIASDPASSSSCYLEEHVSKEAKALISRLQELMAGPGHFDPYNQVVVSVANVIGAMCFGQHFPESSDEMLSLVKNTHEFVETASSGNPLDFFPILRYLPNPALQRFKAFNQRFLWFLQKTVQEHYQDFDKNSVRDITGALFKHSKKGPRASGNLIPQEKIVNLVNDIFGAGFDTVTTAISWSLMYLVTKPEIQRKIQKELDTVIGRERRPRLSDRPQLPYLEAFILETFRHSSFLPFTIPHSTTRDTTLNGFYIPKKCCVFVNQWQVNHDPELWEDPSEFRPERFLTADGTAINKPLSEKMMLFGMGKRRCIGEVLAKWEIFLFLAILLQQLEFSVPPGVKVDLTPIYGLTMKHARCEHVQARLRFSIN
In short: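 O-Demethylation of luciferin 6' methyl ether by human CYP1A2 is monitored as luciferase luminescence. Substrate sits at Km (100uM); enzyme is 20nM. Values are scaled to 57 uM furafylline as maximal inhibition.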

[16] = target: Glucocorticoid receptor (Homo sapiens) (UniProt P04150); assay: GR-EFC Redistribution (AID 451; calls by dose curve; note: potency is the fitted concentration of half-maximal effect); conditions: CHO-K1 GR-EFC translocation, beta-gal luminescence, 2 h
In short: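 Translocation of GR-ED fusion to nuclear EA restores b-gal, read by luminescence after 1 h room-temperature detection. Engineered CHO-K1 biosensor cells, 1,000/well, exposed 2 h at 37 C to titrations up to 46 uM final.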

[17] = qHTS Assay for Identification of Small Molecule Agonists for Hypoxia Response Element Signaling Pathway (AID 914; active = well fitted activation curve with a large enough effect in the signal ratio, with a control signal flat, not every such curve was filed as active; the % refers to the signal ratio; note: potency is the fitted concentration of half-maximal effect; for activation: % of control where 0% means no effect); conditions: ME-180 HRE-bla reporter, beta-lactamase ratio, CoCl2, 17 h; activation: stronger effect = higher value
In short: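 ME-180 cells carrying an HRE-driven beta-lactamase reporter were treated with compounds in a titration series plus an EC50 level of CoCl2 for 17 h at 37 degrees Celsius; CCF4 readout as the 460nm/530nm ratio gave AC50 values.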

[18] = measured here: cell count channel max response
[19] = measured here: lipid channel max response

COCCn1c(=O)c(C)nc2cnc(Oc3ccccc3)nc21
23.5%: max response [9, 18]
27.5%: max response [9, 19]
inactive: Potency [1] > 11.4 µM | activity change, negative = inhibition [2] -9.67% | activity change, negative = inhibition [3] -4.22% | activity, negative = inhibition [4] -12.4% | Potency [5] > 9.22 µM | outcome [6] | Potency [7] | Potency [8] | activity change, negative = inhibition [9] 4.7% | Potency [10] | Potency [11] | Potency [12] | Potency [13] | Potency [14]

COCCn1c(=O)cnc2cnc(Nc3cccc(OC)c3)nc21
inactive: Potency [1] > 11.4 µM | activity change, negative = inhibition [3] -0.925% | Potency [5] > 9.22 µM | Potency [16] > 46 µM | outcome [6] | Potency [7] | Potency [8] | activity change, negative = inhibition [9] -15.5% | Potency [13] | Potency [14]
active: Potency [15] 794 nM | Potency [10] 2.24 µM | Potency [11] 1.78 µM | Potency [12] 1.26 µM
-13.4%: max response [9, 18]
-29.7%: max response [9, 19]

Cc1nc2cnc(N(C)C)nc2n(C[C@H]2CCCO2)c1=O
inactive: Potency [1] > 11.4 µM | activity change, negative = inhibition [2] -5.35% | activity change, negative = inhibition [3] -4.67% | activity, negative = inhibition [4] -0.622% | Potency [16] > 46 µM | outcome [6] | activity change, negative = inhibition [9] 2.86% | Potency [10] | Potency [11] | Potency [12] | Potency [13] | Potency [14]
10.5%: max response [9, 18]
13.4%: max response [9, 19]

CN(C)c1ncc2nc(-c3ccccc3)c(=O)n(C[C@H]3CCCO3)c2n1
3.82%: max response [9, 18]
inactive: Potency [1] > 11.4 µM | activity change, negative = inhibition [2] 11.9% | activity change, negative = inhibition [3] 24.6% | activity, negative = inhibition [4] 20.6% | Potency [5] > 9.22 µM | Potency [16] > 46 µM | Potency [8] | activity change, negative = inhibition [9] 0.857% | Potency [10] | Potency [11] | Potency [12] | Potency [13] | Potency [14]
2.54%: max response [9, 19]

COc1cccc(Nc2ncc3nc(C)c(=O)n(Cc4cccs4)c3n2)c1
12.9%: max response [9, 18]
active: Potency [15] 2510 nM
inactive: Potency [1] > 11.4 µM | activity change, negative = inhibition [3] -29.6% | activity, negative = inhibition [4] -12.1% | Potency [5] > 9.22 µM | Potency [16] > 46 µM | outcome [6] | Potency [8] | activity change, negative = inhibition [9] -16.2% | Potency [10] | Potency [11] | Potency [12] | Potency [13] | Potency [14]
-8.07%: max response [9, 19]

COc1cccc(Cn2c(=O)c(C)nc3cnc(Nc4ccccc4)nc32)c1
11.6%: max response [9, 18]
9.21%: max response [9, 19]
inactive: Potency [1] > 11.4 µM | activity change, negative = inhibition [2] -15.3% | activity, negative = inhibition [4] -3.72% | Potency [5] > 9.22 µM | Potency [16] > 46 µM | outcome [6] | Potency [7] | activity change, negative = inhibition [9] 0.284% | Potency [10] | Potency [11] | Potency [12] | Potency [13] | Potency [14]

CCNc1ncc2nc(-c3ccccc3)c(=O)n(C[C@H]3CCCO3)c2n1
-10%: max response [9, 19]
3.11%: max response [9, 18]
inactive: Potency [1] > 11.4 µM | activity change, negative = inhibition [2] 0.0155% | Potency [5] > 9.22 µM | outcome [6] | activity change, negative = inhibition [9] -15.5% | Potency [10] | Potency [11] | Potency [12] | Potency [13] | Potency [14]

COc1ccc(Oc2ncc3nc(-c4ccc(OC)cc4)c(=O)n(C4CC4)c3n2)cc1
-0.829%: max response [9, 19]
4.42%: max response [9, 18]
inactive: Potency [1] > 11.4 µM | activity change, negative = inhibition [2] -17.1% | activity change, negative = inhibition [3] 18.7% | activity, negative = inhibition [4] -1.53% | Potency [5] > 9.22 µM | Potency [16] > 46 µM | outcome [6] | Potency [7] | activation [17] 12.9% | activity change, negative = inhibition [9] -0.219% | Potency [10] | Potency [11] | Potency [12] | Potency [13] | Potency [14]

CN1CCN(c2ncc3nc(-c4cc(F)cc(F)c4)c(=O)n(Cc4cccs4)c3n2)CC1
active: Potency [15] 6310 nM | activity change, negative = inhibition [3] 168% [activator] | Potency [17] 3.16 µM
inactive: Potency [1] > 11.4 µM | Potency [5] > 9.22 µM | outcome [6] | Potency [7] | Potency [8] | activity change, negative = inhibition [9] -9.14% | Potency [10] | Potency [11] | Potency [12] | Potency [13] | Potency [14]
17.2%: max response [9, 18]
3.46%: max response [9, 19]

COc1ncc2nc(-c3ccc(F)cc3)c(=O)n(C)c2n1
17.8%: max response [9, 18]
25.2%: max response [9, 19]
inactive: Potency [1] > 11.4 µM | Potency [5] > 9.22 µM | Potency [16] > 46 µM | outcome [6] | Potency [7] | Potency [8] | activity change, negative = inhibition [9] 7.5% | Potency [10] | Potency [11] | Potency [12] | Potency [13] | Potency [14]
active: Potency [15] 501 nM | Potency [17] 3.16 µM

COCCn1c(=O)c(-c2cn(C)c3ccccc23)nc2cnc(Oc3cccc(Cl)c3)nc21
inactive: Potency [1] > 11.4 µM | activity change, negative = inhibition [2] -7.97% | activity change, negative = inhibition [3] 5.68% | activity, negative = inhibition [4] 3.06% | Potency [5] > 9.22 µM | Potency [16] > 46 µM | Potency [7] | activity change, negative = inhibition [9] -4.01% | Potency [10] | Potency [11] | Potency [12] | Potency [13] | Potency [14]
23.7%: max response [9, 18]
16.7%: max response [9, 19]

— PubChem BioAssay (NCATS)
